# Results published in the supplement of paper PMC8728848.
# Shown is part of a subset that was picked to be rich in the strongest signals.
# What was measured:
# Test in all cases: glycan array binding signal (z-score within array); higher = stronger binding
# Conditions in all cases: glycan notation: IUPAC condensed, linker removed
# Fuc(a1-2)Gal(b1-3)GalNAc = target: Fuc(a1-2)Gal(b1-3)GalNAc
# Procedure, shortened: (§1)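 Glycan array data were curated from 3228 arrays in the Consortium for Functional Glycomics database and kept only where the protein sequence was available. Glycan names were converted to IUPAC-condensed notation, and columns mapping to the same glycan were averaged. The binding signal is a within-array Z-score, averaged across arrays of the same protein sequence at different concentrations or buffers and across linkers. Negative Z-scores can be read as non-binding.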
# [1] = target: Fuc(a1-2)Gal(b1-3)GalNAc(b1-4)[Neu5Ac(a2-3)]Gal(b1-4)Glc
# Procedure, shortened: as §1
# [2] = target: Fuc(a1-2)Gal(b1-3)GlcNAc(b1-3)[Neu5Ac(a2-6)Gal(b1-4)GlcNAc(b1-6)]Gal(b1-4)Glc
# Procedure, shortened: as §1
# [3] = target: Fuc(a1-2)Gal(b1-3)GlcNAc6S
# Procedure, shortened: as §1
# [4] = target: Fuc(a1-2)Gal(b1-3)[Fuc(a1-4)]GlcNAc
# Procedure, shortened: as §1
# [5] = target: Fuc(a1-2)Gal(b1-3)[Fuc(a1-4)]GlcNAc(b1-2)Man(a1-3)[Fuc(a1-2)Gal(b1-3)[Fuc(a1-4)]GlcNAc(b1-2)Man(a1-3)]Man(b1-4)GlcNAc(b1-4)GlcNAc
# Procedure, shortened: as §1
# Fuc(a1-2)Gal(b1-4)Glc = target: Fuc(a1-2)Gal(b1-4)Glc
# Procedure, shortened: as §1
# Fuc(a1-2)Gal(b1-4)Glc6S = target: Fuc(a1-2)Gal(b1-4)Glc6S
# Procedure, shortened: as §1
# [6] = target: Fuc(a1-2)Gal(b1-4)GlcNAc(b1-2)Man
# Procedure, shortened: as §1
# [7] = target: Fuc(a1-2)Gal(b1-4)[Fuc(a1-3)]GlcNAc
# Procedure, shortened: as §1
# [8] = target: Fuc(a1-2)[Gal(a1-3)]Gal(b1-4)[Fuc(a1-3)]Glc
# Procedure, shortened: as §1
# [9] = target: Fuc(a1-2)[Gal(a1-3)]Gal(b1-4)[Fuc(a1-3)]GlcNAc
# Procedure, shortened: as §1
# [10] = target: Fuc(a1-2)[GalNAc(a1-3)]Gal(b1-3)GlcNAc
# Procedure, shortened: as §1
# [11] = target: Fuc(a1-2)[GalNAc(a1-3)]Gal(b1-3)GlcNAc(b1-2)Man(a1-3)[Fuc(a1-2)[GalNAc(a1-3)]Gal(b1-3)GlcNAc(b1-2)Man(a1-6)]Man(b1-4)GlcNAc(b1-4)GlcNAc
# Procedure, shortened: as §1
# [12] = target: Fuc(a1-3)[Gal(b1-4)]GlcNAc(b1-3)GalNAc
# Procedure, shortened: as §1
# [13] = target: Fuc(a1-3)[Gal3S(b1-4)]GlcNAc
# Procedure, shortened: as §1
# [14] = target: Fuc(a1-3)[GalNAc(b1-4)]GlcNAc
# Procedure, shortened: as §1
# [15] = target: Gal(a1-4)Gal(b1-3)GlcNAc(b1-2)Man(a1-3)[Gal(a1-4)Gal(b1-3)GlcNAc(b1-2)Man(a1-6)]Man(b1-4)GlcNAc(b1-4)GlcNAc
# Procedure, shortened: as §1
# Gal(a1-4)GlcNAc = target: Gal(a1-4)GlcNAc
# Procedure, shortened: as §1
# Gal(b1-3)Gal = target: Gal(b1-3)Gal
# Procedure, shortened: as §1
# Gal(b1-3)GalNAc = target: Gal(b1-3)GalNAc
# Procedure, shortened: as §1
# [16] = target: Gal(b1-3)GlcNAc(b1-2)Man(a1-3)[GlcNAc(b1-4)][Gal(b1-3)GlcNAc(b1-2)Man(a1-6)]Man(b1-4)GlcNAc(b1-4)GlcNAc
# Procedure, shortened: as §1
# [17] = target: Gal(b1-3)GlcNAc(b1-3)Gal(b1-4)GlcNAc(b1-3)Gal(b1-4)GlcNAc(b1-2)[Gal(b1-3)GlcNAc(b1-3)Gal(b1-4)GlcNAc(b1-3)Gal(b1-4)GlcNAc(b1-6)]Man(a1-6)[Gal(b1-3)GlcNAc(b1-3)Gal(b1-4)GlcNAc(b1-3)Gal(b1-4)GlcNAc(b1-2)Man(a1-3)]Man(b1-4)GlcNAc(b1-4)[Fuc(a1-6)]GlcNAc
# Procedure, shortened: as §1
# [18] = target: Gal(b1-3)GlcNAc(b1-3)GalNAc
# Procedure, shortened: as §1
# [19] = target: Gal(b1-3)[Neu5Ac(a2-6)]GalNAc
# Procedure, shortened: as §1
# Gal(b1-4)Gal = target: Gal(b1-4)Gal
# Procedure, shortened: as §1
# [20] = target: Gal(b1-4)GlcNAc(b1-2)Man(a1-3)[Gal(b1-4)GlcNAc(b1-2)Man(a1-6)]Man(b1-4)GlcNAc(b1-4)[Fuc(a1-6)]GlcNAc
# Procedure, shortened: as §1
# [21] = target: Gal(b1-4)GlcNAc(b1-2)Man(a1-3)[Man(a1-6)]Man(b1-4)GlcNAc(b1-4)GlcNAc
# Procedure, shortened: as §1
# [22] = target: Gal(b1-4)GlcNAc(b1-2)[Gal(b1-4)GlcNAc(b1-4)]Man(a1-3)[GlcNAc(b1-4)][Gal(b1-4)GlcNAc(b1-2)Man(a1-6)]Man(b1-4)GlcNAc(b1-4)GlcNAc
# Procedure, shortened: as §1
# [23] = target: Gal(b1-4)GlcNAc(b1-2)[Gal(b1-4)GlcNAc(b1-6)]Man(a1-6)[Gal(b1-4)GlcNAc(b1-2)Man(a1-3)]Man(b1-4)GlcNAc(b1-4)[Fuc(a1-6)]GlcNAc
# Procedure, shortened: as §1
binder,measurement,setting,value
"SHCBP1-GST (Homo sapiens), Q8NEM2 (protein) MADGSLTGGGLEAAAMAPERMGWAVEQELASLEKGLFQDEDSCSDCSYRDKPGSSLQSFMPEGKTFFPEIFQTNQLLFYERFRAYQDYILADCKASEVQEFTAEFLEKVLEPSGWRAVWHTNVFKVLVEITDVDFAALKAVVRLAEPYLCDSQVSTFTMECMKELLDLKEHRLPLQELWVVFDDSGVFDQTALAIEHVRFFYQNIWRSWDEEEEDEYDYFVRCVEPRLRLHYDILEDRVPSGLIVDYHNLLSQCEESYRKFLNLRSSLSNCNSDSEQENISMVEGLKLYSEMEQLKQKLKLIENPLLRYVFGYQKNSNIQAKGVRSSGQKITHVVSSTMMAGLLRSLLTDRLCQEPGEEEREIQFHSDPLSAINACFEGDTVIVCPGHYVVHGTFSIADSIELEGYGLPDDIVIEKRGKGDTFVDCTGADIKISGIKFVQHDAVEGILIVHRGKTTLENCVLQCETTGVTVRTSAEFLMKNSDLYGAKGAGIEIYPGSQCTLSDNGIHHCKEGILIKDFLDEHYDIPKISMVNNIIHNNEGYGVVLVKPTIFSDLQENAEDGTEENKALKIQTSGEPDVAERVDLEELIECATGKMELCARTDPSEQVEGNCEIVNELIAASTQKGQIKKKRLSELGITQADDNLMSQEMFVGIVGNQFKWNGKGSFGTFLF",glycan array binding signal (z-score),Fuc(a1-2)Gal(b1-3)GalNAc,-0.317
same,glycan array binding signal (z-score),[1],-0.821
same,glycan array binding signal (z-score),[2],-0.751
same,glycan array binding signal (z-score),[3],-0.806
same,glycan array binding signal (z-score),[4],0.085
same,glycan array binding signal (z-score),[5],0.999
same,glycan array binding signal (z-score),Fuc(a1-2)Gal(b1-4)Glc,-0.192
same,glycan array binding signal (z-score),Fuc(a1-2)Gal(b1-4)Glc6S,-0.251
same,glycan array binding signal (z-score),[6],-0.583
same,glycan array binding signal (z-score),[7],-0.113
same,glycan array binding signal (z-score),[8],-0.299
same,glycan array binding signal (z-score),[9],0.298
same,glycan array binding signal (z-score),[10],-0.199
same,glycan array binding signal (z-score),[11],-0.355
same,glycan array binding signal (z-score),[12],2.35
same,glycan array binding signal (z-score),[13],-0.161
same,glycan array binding signal (z-score),[14],0.35
same,glycan array binding signal (z-score),[15],4.1
same,glycan array binding signal (z-score),Gal(a1-4)GlcNAc,-0.477
same,glycan array binding signal (z-score),Gal(b1-3)Gal,0.702
same,glycan array binding signal (z-score),Gal(b1-3)GalNAc,-0.251
same,glycan array binding signal (z-score),[16],2.98
same,glycan array binding signal (z-score),[17],3.45
same,glycan array binding signal (z-score),[18],0.539
same,glycan array binding signal (z-score),[19],-1.01
same,glycan array binding signal (z-score),Gal(b1-4)Gal,-0.879
same,glycan array binding signal (z-score),[20],0.409
same,glycan array binding signal (z-score),[21],0.6
same,glycan array binding signal (z-score),[22],0.176
same,glycan array binding signal (z-score),[23],5.01
